# Measurements: PubChem BioAssay AID602143 (Vanderbilt Specialized Chemistry Center, 2011)
# Several values for one entry are separate records, joined by “and”; a condition that tells them apart may be missing. Identical values can stand only once. A structure can be active in one record and inactive in another. Activity calls are given as the source filed them. Rule as the data show it: active = remaining activity below about 50%; inactive = the rest.
# Target: Phospholipase D2 (Homo sapiens) (UniProt O14939)
# Sequence (O14939 whole entry, looked up): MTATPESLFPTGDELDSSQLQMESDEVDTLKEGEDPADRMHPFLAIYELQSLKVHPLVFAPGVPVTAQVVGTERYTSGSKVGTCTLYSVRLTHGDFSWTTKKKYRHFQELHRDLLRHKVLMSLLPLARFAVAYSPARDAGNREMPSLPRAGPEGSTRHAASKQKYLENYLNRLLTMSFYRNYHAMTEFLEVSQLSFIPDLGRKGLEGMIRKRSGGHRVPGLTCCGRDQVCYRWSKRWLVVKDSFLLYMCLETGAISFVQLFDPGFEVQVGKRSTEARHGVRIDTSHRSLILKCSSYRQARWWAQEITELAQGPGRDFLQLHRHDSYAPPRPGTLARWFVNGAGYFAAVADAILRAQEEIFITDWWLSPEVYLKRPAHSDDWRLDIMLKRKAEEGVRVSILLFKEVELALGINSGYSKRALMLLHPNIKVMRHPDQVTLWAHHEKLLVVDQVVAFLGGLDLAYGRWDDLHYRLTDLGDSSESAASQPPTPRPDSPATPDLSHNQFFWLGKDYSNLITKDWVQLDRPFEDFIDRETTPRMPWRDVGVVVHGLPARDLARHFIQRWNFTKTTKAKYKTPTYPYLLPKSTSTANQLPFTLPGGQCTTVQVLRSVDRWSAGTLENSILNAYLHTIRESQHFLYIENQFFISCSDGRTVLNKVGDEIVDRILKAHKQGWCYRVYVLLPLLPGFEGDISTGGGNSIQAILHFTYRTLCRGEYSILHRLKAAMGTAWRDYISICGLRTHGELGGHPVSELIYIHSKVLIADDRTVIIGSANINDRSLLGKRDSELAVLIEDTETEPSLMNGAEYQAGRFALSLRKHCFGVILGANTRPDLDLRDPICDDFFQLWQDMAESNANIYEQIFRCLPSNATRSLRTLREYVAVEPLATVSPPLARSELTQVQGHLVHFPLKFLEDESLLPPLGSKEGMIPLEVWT
# Sequence (O14939 whole entry, looked up): as above
# Assay: cellular phospholipase D2 activity inhibition – cell-based, HEK293, single concentration (AID 602143);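 also: tested at 200 nM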
# Conditions: HEK293 cellular PLD2 activity, percent of control; stronger effect = lower value
row,Structure (SMILES),remaining activity
1,O=C(NCCN1CCC2(CC1)C(=O)NCN2c1ccccc1)c1cc2ccccc2s1,10.3% (active)
2,Cc1cccc(C(=O)NCCN2CCC3(CC2)C(=O)NCN3c2ccccc2)n1,89% (inactive)
3,O=C(NCCN1CCC2(CC1)C(=O)NCN2c1ccccc1)c1ccnnc1,101% (inactive)
4,CCOC(=O)CCN1CCC2(CC1)C(=O)NCN2c1ccccc1,91.6% (inactive)
5,O=C(NCCN1CCC2(CC1)C(=O)NCN2c1ccccc1)c1cc(-c2ccccc2)no1,88.3% (inactive)
6,O=C(NCCN1CCC2(CC1)C(=O)NCN2c1ccccc1)C1C[C@H]1c1ccccc1 (stereo not given in full),98.4% (inactive)
7,O=C(NCCN1CCC2(CC1)C(=O)NCN2c1ccccc1)c1cc(Br)c(Br)o1,77.1% (inactive)
8,O=C(CCN1CCC2(CC1)C(=O)NCN2c1ccccc1)Nc1ccc(Cl)cc1,183% (inactive)
9,O=C(NCCN1CCC2(CC1)C(=O)NCN2c1cccc(F)c1)c1c(F)cccc1F,88% (inactive)
10,COc1ccc(CC(=O)NCCN2CCC3(CC2)C(=O)NCN3c2cccc(F)c2)cc1OC,102% (inactive) and 91.9% (inactive)
11,O=C(CCN1CCC2(CC1)C(=O)NCN2c1ccccc1)Nc1ccc(F)cc1,119% (inactive)
12,O=C(NCCN1CCC2(CC1)C(=O)NCN2c1cccc(F)c1)c1cc2cc(F)ccc2[nH]1,0.401% (active)
13,Cc1ccccc1C(=O)NCCN1CCC2(CC1)C(=O)NCN2c1cccc(F)c1,115% (inactive)
14,CC(C)[C@@H](CN1CCC2(CC1)C(=O)NCN2c1ccccc1)NC(=O)c1cnc2ccccc2c1,59.3% (inactive)
15,O=C(NCCN1CCC2(CC1)C(=O)NCN2c1ccc(F)cc1)c1cc2ccccc2[nH]1,8.73% (active)
16,Nc1ccc(C(=O)NCCN2CCC3(CC2)C(=O)NCN3c2ccccc2)cc1OC(F)(F)F,97.3% (inactive)
17,O=C(NCCN1CCC2(CC1)C(=O)NCN2c1ccccc1)c1ccc(-c2ccccc2)o1,50.1% (inactive)
18,O=C(NCCN1CCC2(CC1)C(=O)N(Cc1ccccc1)c1ccccc12)c1ccc2ccccc2c1,70.6% (inactive)

row,Structure (SMILES),remaining activity
1,O=C(NCCCN1CCC2(CC1)C(=O)NCN2c1ccccc1)c1ccc2ccccc2c1,98% (inactive)
2,O=C(NCCN1CCC2(CC1)C(=O)NCN2c1ccc(Cl)cc1)c1ccc(Cl)cc1,49% (active)
3,O=C(NCCN1CCC2(CC1)C(=O)NCN2c1ccccc1)c1cccnn1,88.2% (inactive)
4,O=C(c1ccc2ccccc2c1)N1CCCC1CN1CCC(n2c(=O)[nH]c3ccccc32)CC1 (stereo not given),49.9% (active) and 63.2% (inactive)
5,O=C(NCCN1CCC2(CC1)C(=O)NCN2c1ccc(Cl)cc1)c1ccc(F)cc1,58.4% (inactive)
6,O=C(c1cnc2ccccc2c1)N1CC(N2CCC(n3c(=O)[nH]c4ccccc43)CC2)C1,77.3% (inactive)
7,O=C(NCCN1CCC2(CC1)C(=O)NCN2c1cccc(F)c1)c1ccc(Cl)cc1Cl,92.4% (inactive)
8,O=C(NCCN1CCC2(CC1)C(=O)NCN2c1ccc(Br)cc1)c1cnc2ccccc2c1,48.6% (active)
9,COc1cc(C(=O)NCCN2CCC3(CC2)C(=O)NCN3c2ccccc2)ccc1N,38.8% (active)
10,O=C(c1ccc(F)c(F)c1)N1CCCC1CN1CCC(n2c(=O)[nH]c3ccccc32)CC1 (stereo not given),124% (inactive) and 114% (inactive)
11,O=C(NCCN1CCC2(CC1)C(=O)NCN2c1cccc(F)c1)c1cccc(F)c1,63.4% (inactive)
12,O=C(NCCN1CCC2(CC1)C(=O)NCN2c1cccc(Cl)c1)c1cnc2ccccc2c1,45.2% (active)
13,O=C(NCCN1CCC2(CC1)C(=O)NCN2c1cccc(Br)c1)c1ccc2ccccc2c1,47.8% (active)
14,O=C(NCCCCCCN1CCC2(CC1)C(=O)NCN2c1ccccc1)c1cnc2ccccc2c1,127% (inactive)
15,O=C(NCCN1CCC2(CC1)C(=O)NCN2c1ccc(F)cc1)c1cnc2ccccc2c1,24% (active)
16,O=C(NCCN1CCC2(CC1)C(=O)NCN2c1ccc(F)cc1)c1cc2cc(F)ccc2[nH]1,14.3% (active)
17,CN1CN(c2ccccc2)C2(CCN(CCNC(=O)c3ccc4ccccc4c3)CC2)C1=O,57.9% (inactive)
